Sfp inh = Sfp phosphopantetheinyl transferase inhibition | Q9F4F7 | Biochemical Sfp PPTase activity, qHTS | Potency, µM, actives largely listed as inhibitors | 3.5% of 310,000 active | AID 1490;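 further: the enzyme is Sfp with the accession as filed and its product quenches rhodamine fluorescence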
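With Hepes-Na pH 7.6 buffer containing 10 mM MgCl2, Sfp (15 nM) modified BHQ-2-YbbR (12.5 uM) using rhodamine-CoA (5 uM). Two reads 30 minutes apart at 525/598 nm yielded each well's rate.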
JMJD2A Tudor = JMJD2A Tudor domain (human) inhibition. O75164. AlphaScreen JMJD2A-Tudor / H3K4me3 peptide binding. Potency, µM (highest dose often 114 µM), usual class: inhibitors. 4.4% of 390,000 active. AID 504339; further: nearly all actives have a fitted effect of over 50% in size
BAZ2B inh = blocks human BAZ2B | Q9UIF8 | AlphaScreen BAZ2B-H3K14Ac peptide displacement | Potency, µM (titrated, usually from 114 µM), actives largely listed as inhibitors | 4.4% of 360,000 active; further: nearly all actives have a fitted effect of over 60% in size
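Protein-peptide AlphaScreen: BAZ2B 50 nM, b-H3K14Ac 50 nM, 1x PBS pH 7.4 + 0.01% Tween-20. Preincubation 30 min RT; cpd 30 min RT (top 110 uM); beads 20 min RT, light-protected.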
L3MBTL1 inh = L3MBTL1 (human) inhibition; 0.66% of 230,000 active; Q9Y468; AlphaScreen L3MBTL1–H3K9me1 peptide binding; Potency, µM (highest dose often 57.1 µM), usual class: inhibitors; further: nearly all actives have a fitted effect of over 60% in size
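Displacement of a biotinylated histone H3(1-15) peptide monomethylated at Lys9 (75 nM) from L3MBTL1 (50 nM) was measured by AlphaScreen after a 30 min room-temperature compound incubation; cefsulodin titration served as intraplate control.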
G9a inh = blocks human histone lysine methyltransferase G9a | Potency, µM (doses to about 102 µM), most hits filed as inhibitors | G9a H3K9 monomethylation, AlphaScreen, 2 h | AID 504332 | 8.8% of 350,000 active; further: nearly all actives have a fitted effect of over 75% in size
Target sequence (Q96KQ7 913-1193 limits assumed): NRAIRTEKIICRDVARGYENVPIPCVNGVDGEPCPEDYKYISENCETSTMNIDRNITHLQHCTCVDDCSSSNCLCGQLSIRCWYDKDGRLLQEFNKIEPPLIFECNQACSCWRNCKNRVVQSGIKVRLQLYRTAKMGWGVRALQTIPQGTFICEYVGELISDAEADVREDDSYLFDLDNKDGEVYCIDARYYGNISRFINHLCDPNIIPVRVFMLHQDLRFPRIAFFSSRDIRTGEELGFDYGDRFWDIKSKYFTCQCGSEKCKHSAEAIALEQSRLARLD
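Compounds were preincubated with 20 nM G9a for 15 min, after which biotinylated H3K9 peptide (500 nM) and SAM (20 uM) started a 2 h room-temperature reaction. Monomethylated product was quantified by antibody-based AlphaScreen chemiluminescence.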
HP1b chromo inh = inhibitors of HP1-beta chromodomain binding to methylated histone tails; P83916; AlphaScreen HP1-beta / biotin-H3K9me3 peptide binding; Potency, µM (series often up to 114 µM), hits mostly inhibitors; 0.56% of 390,000 active; AID 540317; further: nearly all actives have a fitted effect of over 70% in size
Target sequence (P83916 whole entry, looked up): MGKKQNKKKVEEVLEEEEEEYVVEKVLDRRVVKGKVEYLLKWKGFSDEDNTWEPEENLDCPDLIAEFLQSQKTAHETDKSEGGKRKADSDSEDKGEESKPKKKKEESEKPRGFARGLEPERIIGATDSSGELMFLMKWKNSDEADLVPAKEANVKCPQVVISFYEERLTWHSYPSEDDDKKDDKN
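Compound inhibition of the preformed complex between 50 nM HP1-beta and 50 nM biotinylated H3K9me3 peptide was read by AlphaScreen. Buffer was PBS pH 7.4 with 0.01% Tween-20. Incubations ran 30 min at room temperature, with 10 ug/mL donor/acceptor beads.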
A number is an active result; i = inactive; ? = inconclusive; nt = no result shown; ! = not active in a repeat; [ ] = dose if it differs, or a comment. Sampled rows, rich in hits. Any-hit rate of the full collection: about 12%. The call rests on the fitted dose curve; in most records, active means well fitted curve in the direction sought with a large enough effect; inconclusive means small, poorly fitted or top-dose-only effect, or another doubt; inactive means no such curve, though single readings can be large; an effect the other way counts as inactive or inconclusive.

SMILES	Sfp inh	JMJD2A Tudor	BAZ2B inh	L3MBTL1 inh	G9a inh	HP1b chromo inh
CC1=C[C@@H](C)[C@@H](c2ccc(C(F)(F)F)cc2)OC1=O	i	i	i	i	nt	i
O=C1Cc2c([nH]c3ccc(Br)cc23)-c2ccccc2N1	i	i	nt	nt	40µM	i
CC1(C)C(=O)C=C[C@@]2(C)C1C=C[C@@]1(C)C2CC[C@@]2(C)C(c3ccoc3)OC(=O)C3OC312 (some centres not stated)	i	nt	nt	nt	i[2.33 µM]	nt
COc1ccc(CCNCC(C)c2ccccc2)cc1 (configuration not stated)	i	7.94µM	?	nt	44.7µM	i
Cc1cnc(CNc2ncncc2-c2cccc(C#N)c2)cn1	?	nt	nt	nt	i[0.501 µM]	nt
O=C(NCCO)/C(=C\c1ccco1)NC(=O)c1ccco1	i	i	i	i	32µM	i
Cc1ccc(CNC(=O)C2CCN(S(=O)(=O)c3c(C)noc3/C=C/c3ccco3)CC2)cc1	40µM	i	i	nt	?	i
Cc1cn(C)c(CC(=O)N2CCN(c3ccccc3F)CC2)c1C(=O)O	nt	i	i	nt	i	i
O=C(O)c1cccc(NC(=S)NC(NC(=O)c2cccc([N+](=O)[O-])c2)C(Cl)(Cl)Cl)c1 (configuration not stated)	i	i	i	nt	50.1µM	i
COc1cccc(NC(=O)N2CCC(CN3CCOCC3)CC2)c1	nt	i	i	nt	i	i
Cc1ccc(S(=O)(=O)N2CCN(Cc3nc4ccc(C)cc4o3)CC2)c(C)c1	nt	i	i	nt	i	i
COc1cc(NS(=O)(=O)c2ccc3c(c2)CCN3S(C)(=O)=O)cc(OC)c1	nt	i	i	nt	i	i
COc1ccc(CN(Cc2cccn2C)C(=O)c2cc3cc(OC)ccc3[nH]2)cc1	i	?	?	nt	50µM	i
CCN1C(=O)[C@@H]2[C@@H](c3ccc(-c4ccc(C(C)=O)cc4)cc3)N3CCCC[C@@]3(C(=O)OC)[C@@H]2C1=O	nt	i	i	i	i[2.33 µM]	i
COc1ccc(/C=N/Nc2nnc(C)n2N)cc1OC(C)=O	i	i	i	nt	45µM	i
CCn1cc(C(=O)NC(=S)Nc2ccccc2[N+](=O)[O-])cn1	79µM	i	?	nt	i[12.7 µM]	i
CC(Nc1n[nH]c(=S)[nH]c1=O)C(=O)OCc1ccccc1 (configuration not stated)	i	i	i	i	i	i
CC(C)Oc1ccc(S(=O)(=O)N2CCOCC2)cc1NC(=O)CC1OC(=O)c2ccccc21 (configuration not stated)	nt	i	i	i	16µM	i
O=C(O)c1cc(N2CCCCC2)ccn1	nt	1.58µM	nt	nt	nt	i
Cc1ccc(NC(=O)/C(C#N)=C\c2ccc(-c3ccc(Cl)cc3)o2)c(C)c1	nt	i	i	nt	i	i
CCC(=O)N(Cc1ccco1)c1nc(C(=O)Nc2ccc(Cl)cc2)c(C)s1	20µM	i	i	i	?	i
C#CCOCCOCCOCCNc1nc(N2CCN(C(=O)Cn3cc(CC(C)O)nn3)CC2)nc(N2CCN(C(=O)[C@H]([C@@H](C)O)n3cc(CCCCN)nn3)CC2)n1 (some centres not stated)	nt	i	nt	nt	nt	i
Cc1ccc(C(=O)N/C(=C\c2ccc(-c3ccccc3[N+](=O)[O-])o2)C(=O)NCCCN2CCOCC2)cc1	?	?	?	nt	45µM	i
COC(=O)c1c(NC(=O)Cc2cccs2)sc2c1CCCC2	i	?	79µM	?	i	i
COc1ccc(Br)cc1CNC(=O)C1CCCN(S(C)(=O)=O)C1 (configuration not stated)	i	i	i	i	i[12.7 µM]	i
SMILES	Sfp inh	JMJD2A Tudor	BAZ2B inh	L3MBTL1 inh	G9a inh	HP1b chromo inh
Cc1nc2sc(C(c3cccs3)N3CCN(c4ccccc4)CC3)c(O)n2n1 (configuration not stated)	i	i	i	i	?	i
C/C(=N\NC(=O)c1c[nH]c2ccccc12)c1ccco1	i	i	i	nt	i	i
CC1(C(=O)Nc2cccc(C(F)(F)F)c2)Cc2ccccc2C(=O)O1 (configuration not stated)	nt	i	i	nt	i	i
O=C(N/N=C/c1ccc([N+](=O)[O-])cc1)c1cccs1	i	i	i	?	50.1µM	i
O=C(O)c1ccccc1OC1=NS(=O)(=O)c2ccccc21	nt	79.4µM	nt	nt	nt	nt
Cc1ccn2c(NC3CCCC3)c(-c3ccccn3)nc2c1	i	50µM	50µM	nt	?	i
Cc1ccc2c(c1)c1c3n2CCN(C(=O)CCl)C3CCC1 (configuration not stated)	i	?	56µM	i	?	i
CC1CCC2C(=O)N3C(CCC(C)[C@@H]3c3cccc(N4CCOCC4)c3)C(=O)N2C1c1cccc(N2CCOCC2)c1 (some centres not stated)	i	nt	nt	nt	nt	nt
O=[N+]([O-])c1cc2c(cc1CN1CCN(CCOCCO)CC1)OCO2	79µM	?	?	i	79µM	i
CCOc1ccc(N2C(=O)CC(Sc3ccccc3C(=O)O)C2=O)c([N+](=O)[O-])c1 (configuration not stated)	13µM	?	63µM	i	1.4µM	i
COc1cccc(-c2ncc3ccccc3c2COC(=O)c2ccc(C(C)(C)C)cc2)c1	nt	i	i	i	i[0.501 µM]	i
COc1ccc(-n2c(C(C)n3nc(C)c([N+](=O)[O-])c3C)n[nH]c2=S)cc1 (configuration not stated)	i	13µM	i	i	6.3µM	i
CCOC(=O)CN1C(=O)C2Cc3ccccc3CN2C1=S (configuration not stated)	i	i	i	i	20µM	?
C=CCOc1ccc(/C=C\c2nc(O)c([N+](=O)[O-])c(=O)[nH]2)cc1OC	i	i	i	i	79µM	i
S=c1nc(-c2ccccc2)[nH]c2ccccc12	i	i	i	i	50µM	i
CC(C)Oc1ccc(C(=O)NC(=S)Nc2ccc(Cl)c(C(=O)O)c2)cc1	?	i	i	i	nt	i
Cc1nn(Cc2ccccc2)c2c1C(c1cccnc1)C(C#N)=C(N)O2 (configuration not stated)	i	i	i	nt	50µM	i
COc1ccc(-c2nc3cnc(N4CCOCC4)nc3n(CCc3ccccc3)c2=O)cc1	i	nt	nt	nt	i[0.501 µM]	nt
Nc1nonc1-c1noc(N2CCCCC2)n1	i	i	i	i	?	i
Cc1ccc(S(=O)(=O)N2CCN(C(=O)Cc3ccccc3)CC2)cc1C	nt	i	i	i	?	i
C/C(=N\NC(=O)CN(c1ccc(C)cc1)S(C)(=O)=O)c1cccs1	i	i	i	i	i	i
CN(C)CCN(C(=O)C1CCN(S(=O)(=O)c2cccs2)CC1)c1nc2ccc(F)cc2s1	nt	?	?	i	28µM	i
CCOC(=O)C1=C(C)NC2=C(C(=O)c3ccccc32)C1c1ccc([N+](=O)[O-])o1 (configuration not stated)	35µM	22µM	11µM	i	nt	50µM
COc1ccc(C(=O)/C(=C\c2ccco2)N2C=CC=CC2=C(C#N)C#N)cc1	18µM	i	i	i	i[2.33 µM]	i
Cc1ccc(S(=O)(=O)NNC(=O)c2cccnc2)cc1	i	i	nt	nt	i	i
CC1(C)CC(=O)C2=C(C1)OC1=C(C(=O)CC(C)(C)C1)C2c1ccc(O)cc1O	7.94µM	i	?	i	2.82µM	i
CC(C)[C@H](NC(=O)c1ccco1)C(=O)OCC(=O)c1ccc(Br)s1	nt	i	nt	i	nt	i
Cc1ccccc1OCC(=O)Nc1ccccc1C(=O)OCc1cc(=O)n2nc(C3CC3)sc2n1	nt	i	i	nt	i	i
Cc1cc(/C=N/NC(=O)c2ccc(O)cc2)c(C)n1C1CC1	i	i[11.4 µM]	?	i	i	i
Cc1ccc2c(c1)c(N=Nc1cccc(C(=O)O)c1)c(O)n2C	i	i	?	nt	35µM	i
